# Measured values taken from PubChem BioAssay (EPA / NIEHS).
# Active and inactive are the calls of the source. Rule for the calls: active = hit-call score of the fitted dose curve at least 0.9, where 1 is the maximum; inactive = score below 0.9.
# Assays:
# [1] = ATG_GLI_CIS: Attagene CIS-FACTORIAL HepG2 Assay for human Zinc Finger Protein GLI1 (AID 2282945); settings: HepG2, Attagene cis-factorial reporter mRNA, GLI element; actives raise or lower the signal
# In short: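 Bidirectional curve fits relative to DMSO, using reporter mRNA levels from RT-PCR plus capillary electrophoresis. Cells were HepG2 transiently carrying cis-regulated reporter constructs, harvested 24 h after dosing.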
# [2] = target: Bile acid receptor (Homo sapiens) (UniProt Q96RI1); experiment: ATG_IR1_CIS: Attagene CIS-FACTORIAL HepG2 Assay for human Nuclear Receptor Subfamily 1 Group H Member 4 (NR1H4), IR1 submotif (AID 2282946); settings: IR1 reporter transcription, actives raise or lower the signal
# In short: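 HepG2 cells transiently transfected with multiplexed cis-element reporter units read endogenous transcription factor activity. After 24 h compound exposure, reporter mRNA was quantified by RT-PCR, fluorescent labelling, HpaI digestion and capillary electrophoresis; bidirectional fitting versus DMSO baseline.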
# [3] = ATG_GRE_CIS: Attagene CIS-FACTORIAL HepG2 Assay for human Glucocorticoid Response Elements (GRE) (AID 2282947); settings: HepG2 GRE cis-reporter, Attagene multiplex mRNA; actives raise or lower the signal
# In short: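 Multiplexed cis-reporter mRNA induction, HepG2, 24 h post-dose. RT-PCR, FAM-labelled, HpaI-digested amplicons by CE. Bidirectional fit vs DMSO.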
# [4] = ATG_ISRE_CIS: Attagene CIS-FACTORIAL HepG2 Assay for human Interferon Regulatory Factor 1 (IRF1) binding to an Interferon-Stimulated Response Element (ISRE) (AID 2282948); settings: HepG2 ISRE cis-reporter (Attagene), mRNA transcription readout; actives raise or lower the signal
# In short: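 Uses HepG2 liver cells transfected with cis-regulated reporters and measures mRNA 24 h post-dosing through RT-PCR, primer-extension labelling and capillary electrophoresis, with DMSO as negative control.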
# [5] = ATG_M_32_CIS: Attagene CIS-FACTORIAL HepG2 Assay for M32 Transcription Factor (Internal Marker) (AID 2282949); settings: HepG2 Attagene cis-factorial M32 reporter, mRNA; actives raise or lower the signal;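 note: background control marker of the multiplexed CIS panel rather than a real target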
# In short: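 Transient MRTU transfection of HepG2; 24 h compound treatment; TriZol RNA, oligo(dT) RT, reporter PCR, 6-FAM primer extension, HpaI cut, CE. Gain/loss of signal vs DMSO.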
# [6] = ATG_M_06_CIS: Attagene CIS-FACTORIAL HepG2 Assay for M06 Transcription Factor (Internal Marker) (AID 2282950); settings: HepG2 Attagene CIS-FACTORIAL M06 internal marker reporter; actives raise or lower the signal
# In short: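 Internal background marker within multiplexed cis-reporter HepG2 system. Cells transiently transfected, dosed 24 h; reporter mRNA measured by RT-PCR, HpaI digestion and capillary electrophoresis. Bidirectional fit relative to DMSO.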
# [7] = target: Hepatocyte nuclear factor 6 (Homo sapiens) (UniProt Q9UBC0); experiment: ATG_HNF6_CIS: Attagene CIS-FACTORIAL HepG2 Assay for human Hepatocyte Nuclear Factor 6 (HNF6) (AID 2282952); settings: HepG2 Attagene cis-factorial HNF6 reporter transcription; actives raise or lower the signal
# In short: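 Twenty-four-hour chemical treatment of reporter-transfected HepG2 cells precedes RNA isolation, DNase-treated reverse transcription and PCR of reporter sequences. Labelled fragments are sized by capillary electrophoresis and fitted bidirectionally versus DMSO.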
# [8] = target: Heat shock factor protein 1 (Homo sapiens) (UniProt Q00613); experiment: ATG_HSE_CIS: Attagene CIS-FACTORIAL HepG2 Assay for human Heat Shock Transcription Factor 1 (HSE) (AID 2282953); settings: HepG2 HSE cis-reporter, Attagene RNA transcription; actives raise or lower the signal
# In short: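 HepG2 cells transfected with cis-promoter reporter units sensing endogenous transcription factor activity; reporter mRNA quantified 24 h post-dose by RT-PCR and capillary electrophoresis of 6-FAM-labelled products. Bidirectional fitting against DMSO.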
# [9] = ATG_MRE_CIS: Attagene CIS-FACTORIAL HepG2 Assay for human Metal Responsive Element (MRE) (AID 2282954); settings: HepG2 MRE cis-reporter transcription, Attagene multiplex; actives raise or lower the signal
# In short: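 Multiplexed cis-reporter assay in human HepG2 liver cells, 24 h incubation with test chemical. Reporter transcripts measured by RT-PCR and capillary electrophoresis; values from bidirectional curve fitting versus DMSO.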
# [10] = ATG_PBREM_CIS: Attagene CIS-FACTORIAL HepG2 Assay for human Phenobarbital-responsive Enhancer Module (PBREM) (AID 2282955); settings: HepG2 PBREM cis-reporter, Attagene multiplexed transcription; actives raise or lower the signal
# In short: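 Endogenous transcription factor activity was read from reporter transcripts in transiently transfected human HepG2 liver cells after 24 h dosing. RT-PCR products were fluorescently labelled, HpaI-cut and sized by capillary electrophoresis; activity fitted bidirectionally against DMSO baseline.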
# [11] = ATG_PXRE_CIS: Attagene CIS-FACTORIAL HepG2 Assay for human Pregnane X Receptor Element (PXRE) (AID 2282957); settings: HepG2 Attagene CIS-FACTORIAL PXRE reporter, mRNA; actives raise or lower the signal
# In short: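 Bidirectional activity, baselined to DMSO, derived from reporter mRNA fluorescence (RT-PCR plus capillary electrophoresis) in HepG2 cells bearing cis-promoter reporter units, 24 h exposure.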
# [12] = ATG_PPRE_CIS: Attagene CIS-FACTORIAL HepG2 Assay for human Peroxisome Proliferator-activated Response Element (PPRE) (AID 2282958); settings: HepG2 PPRE cis-element reporter, Attagene transcription factor profiling; actives raise or lower the signal
# In short: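 Endogenous PPRE-driven transcription is measured in HepG2 cells carrying transfected multi-reporter constructs. Reporter transcripts are quantified by RT-PCR, HpaI digestion and capillary electrophoresis 24 h after dosing. DMSO baseline, bidirectional fit.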
# [13] = ATG_RORE_CIS: Attagene CIS-FACTORIAL HepG2 Assay for human RAR-related Orphan Receptor Element (RORE) (AID 2282959); settings: HepG2 Attagene cis-factorial RORE reporter, mRNA; actives raise or lower the signal
# In short: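 RORE reporter transcripts reflecting endogenous factor activity were read after 24 h compound exposure of transfected HepG2 cells, using reverse transcription, PCR, fluorescent labelling and capillary electrophoresis sizing. Gain or loss fitted against DMSO.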
# [14] = ATG_Sox_CIS: Attagene CIS-FACTORIAL HepG2 Assay for human SRY-box transcription factor (SOX) (AID 2282960); settings: HepG2 Attagene cis-factorial SOX reporter, mRNA; actives raise or lower the signal
# In short: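 Reporter transcripts, measured by RT-PCR and capillary electrophoresis of labelled fragments, report endogenous SOX transcription factor activity. Transiently transfected human HepG2 cells receive chemical for 24 h; changes in either direction are fitted relative to DMSO.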
# [15] = target: Transcription factor Sp1 (Homo sapiens) (UniProt P08047); experiment: ATG_Sp1_CIS: Attagene CIS-FACTORIAL HepG2 Assay for human Specificity Protein 1 (Sp1) (AID 2282961); settings: HepG2 Sp1 cis-reporter transcription, actives raise or lower the signal
# In short: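 Read-out is reporter transcript level, measured by RT-PCR and fluorescent capillary electrophoresis after 24 h chemical treatment. System: transiently transfected HepG2 cells reporting endogenous transcription factor activity; gain or loss fitted against DMSO baseline.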
# [16] = ATG_SREBP_CIS: Attagene CIS-FACTORIAL HepG2 Assay for human Sterol Regulatory Element Binding (SREBP) (AID 2282962); settings: HepG2 Attagene cis-factorial SREBP reporter, mRNA; actives raise or lower the signal
# In short: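 In this cis-format assay, HepG2 liver cells express reporters controlled by promoter elements responsive to native transcription factors. Exposure lasts 24 h; reporter mRNA fluorescence from capillary electrophoresis gives the signal, fitted bidirectionally against DMSO.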
# [17] = target: Signal transducer and activator of transcription 3 (Homo sapiens) (UniProt P40763); experiment: ATG_STAT3_CIS: Attagene CIS-FACTORIAL HepG2 Assay for human Signal Transducer and Activator of Transcription 3 (STAT3) (AID 2282963); settings: HepG2, Attagene cis-factorial STAT3 reporter transcription; actives raise or lower the signal
# In short: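 Cis-factorial format: endogenous transcription factors in HepG2 drive transfected reporter units. After 24 h treatment, reporter RNA was reverse-transcribed, amplified, FAM-labelled and HpaI-digested before CE analysis; activity scored in both directions against DMSO.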
# [18] = target: Hypoxia-inducible factor 1-alpha (Homo sapiens) (UniProt Q16665); experiment: ATG_HIF1a_CIS: Attagene CIS-FACTORIAL HepG2 Assay for human Hypoxia Inducible Factor 1 (HIF1A) (AID 2282951); settings: HepG2 Attagene cis-factorial HIF1a reporter transcription; actives raise or lower the signal
# In short: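 Activity is fitted in both directions relative to DMSO. Reporter transcripts are read by RT-PCR, fluorescent primer extension and capillary electrophoresis after 24 h chemical treatment. The cells are HepG2 carrying transiently transfected cis-element-driven reporter units responding to endogenous factors.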
# [19] = ATG_TA_CIS: Attagene CIS-FACTORIAL HepG2 Assay for human TA Basal Promoter (AID 2282964); settings: HepG2 Attagene CIS-factorial TA basal promoter reporter; actives raise or lower the signal
# In short: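 HepG2 cells transiently transfected with multiple reporter units under cis promoter elements, reporting endogenous transcription factor activity; this endpoint tracks the TA basal promoter as background control. Reporter mRNA after 24 h dosing measured by RT-PCR/capillary electrophoresis; bidirectional fits versus DMSO.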
# [20] = target: Paired box protein Pax-6 (Homo sapiens) (UniProt P26367); experiment: ATG_Pax6_CIS: Attagene CIS-FACTORIAL HepG2 Assay for human Paired Box 6 (PAX6) (AID 2282956); settings: HepG2 CIS-FACTORIAL PAX6 reporter transcription, RNA readout; actives raise or lower the signal
# In short: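 DMSO-referenced bidirectional fits of reporter mRNA fluorescence; HepG2 with transient cis-promoter MRTUs, 24 h post-dose, RT-PCR plus capillary electrophoresis detection.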
# Chain of Signal transducer and activator of transcription 3 (Homo sapiens) (P40763 whole entry, looked up): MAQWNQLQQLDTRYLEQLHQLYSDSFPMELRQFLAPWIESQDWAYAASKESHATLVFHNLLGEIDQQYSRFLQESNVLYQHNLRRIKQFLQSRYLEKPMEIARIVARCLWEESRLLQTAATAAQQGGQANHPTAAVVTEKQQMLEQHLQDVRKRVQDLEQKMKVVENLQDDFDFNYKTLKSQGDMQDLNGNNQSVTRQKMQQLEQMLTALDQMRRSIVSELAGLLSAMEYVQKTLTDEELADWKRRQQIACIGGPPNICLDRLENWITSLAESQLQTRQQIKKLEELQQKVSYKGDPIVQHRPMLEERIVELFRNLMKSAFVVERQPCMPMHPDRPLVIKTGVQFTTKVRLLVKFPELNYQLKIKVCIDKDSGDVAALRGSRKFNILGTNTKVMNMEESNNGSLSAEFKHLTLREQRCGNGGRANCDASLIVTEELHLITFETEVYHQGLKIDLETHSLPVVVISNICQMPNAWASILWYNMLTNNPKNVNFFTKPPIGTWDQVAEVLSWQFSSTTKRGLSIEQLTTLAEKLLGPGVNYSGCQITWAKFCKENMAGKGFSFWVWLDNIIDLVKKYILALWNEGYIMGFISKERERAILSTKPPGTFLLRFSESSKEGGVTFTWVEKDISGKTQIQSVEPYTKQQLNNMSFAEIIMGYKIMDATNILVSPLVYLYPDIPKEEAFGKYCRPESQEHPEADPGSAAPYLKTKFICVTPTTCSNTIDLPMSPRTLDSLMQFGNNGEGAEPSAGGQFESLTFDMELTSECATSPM
# Chain of Bile acid receptor (Homo sapiens) (Q96RI1 whole entry, looked up): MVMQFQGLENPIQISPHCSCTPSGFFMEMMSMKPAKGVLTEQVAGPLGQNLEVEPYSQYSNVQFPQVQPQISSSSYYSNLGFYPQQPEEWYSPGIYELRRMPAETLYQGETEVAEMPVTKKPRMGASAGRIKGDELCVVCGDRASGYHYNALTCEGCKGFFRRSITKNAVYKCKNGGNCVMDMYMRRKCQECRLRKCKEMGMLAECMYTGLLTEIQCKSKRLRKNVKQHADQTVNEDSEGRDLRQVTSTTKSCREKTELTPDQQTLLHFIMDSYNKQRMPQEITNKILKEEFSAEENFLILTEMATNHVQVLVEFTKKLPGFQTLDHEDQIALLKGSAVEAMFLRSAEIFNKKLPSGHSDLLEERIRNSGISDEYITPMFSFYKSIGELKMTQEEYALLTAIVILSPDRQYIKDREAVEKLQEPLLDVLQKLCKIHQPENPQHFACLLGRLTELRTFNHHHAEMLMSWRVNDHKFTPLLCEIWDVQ
# Chain of Heat shock factor protein 1 (Homo sapiens) (Q00613 whole entry, looked up): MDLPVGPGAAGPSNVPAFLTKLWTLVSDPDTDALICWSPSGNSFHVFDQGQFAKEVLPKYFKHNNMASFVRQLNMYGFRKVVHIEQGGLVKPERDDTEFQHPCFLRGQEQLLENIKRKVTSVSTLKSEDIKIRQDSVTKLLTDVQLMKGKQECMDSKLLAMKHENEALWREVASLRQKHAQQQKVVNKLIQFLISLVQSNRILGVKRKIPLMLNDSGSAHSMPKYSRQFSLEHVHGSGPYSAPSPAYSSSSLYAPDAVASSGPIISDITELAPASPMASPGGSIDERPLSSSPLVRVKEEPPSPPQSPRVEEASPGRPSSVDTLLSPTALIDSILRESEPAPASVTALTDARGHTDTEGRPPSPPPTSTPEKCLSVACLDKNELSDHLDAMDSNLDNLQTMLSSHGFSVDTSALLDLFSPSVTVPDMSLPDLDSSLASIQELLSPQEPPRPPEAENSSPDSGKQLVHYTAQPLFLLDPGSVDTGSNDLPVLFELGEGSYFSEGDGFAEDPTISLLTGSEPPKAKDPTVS
# Chain of Transcription factor Sp1 (Homo sapiens) (P08047 whole entry, looked up): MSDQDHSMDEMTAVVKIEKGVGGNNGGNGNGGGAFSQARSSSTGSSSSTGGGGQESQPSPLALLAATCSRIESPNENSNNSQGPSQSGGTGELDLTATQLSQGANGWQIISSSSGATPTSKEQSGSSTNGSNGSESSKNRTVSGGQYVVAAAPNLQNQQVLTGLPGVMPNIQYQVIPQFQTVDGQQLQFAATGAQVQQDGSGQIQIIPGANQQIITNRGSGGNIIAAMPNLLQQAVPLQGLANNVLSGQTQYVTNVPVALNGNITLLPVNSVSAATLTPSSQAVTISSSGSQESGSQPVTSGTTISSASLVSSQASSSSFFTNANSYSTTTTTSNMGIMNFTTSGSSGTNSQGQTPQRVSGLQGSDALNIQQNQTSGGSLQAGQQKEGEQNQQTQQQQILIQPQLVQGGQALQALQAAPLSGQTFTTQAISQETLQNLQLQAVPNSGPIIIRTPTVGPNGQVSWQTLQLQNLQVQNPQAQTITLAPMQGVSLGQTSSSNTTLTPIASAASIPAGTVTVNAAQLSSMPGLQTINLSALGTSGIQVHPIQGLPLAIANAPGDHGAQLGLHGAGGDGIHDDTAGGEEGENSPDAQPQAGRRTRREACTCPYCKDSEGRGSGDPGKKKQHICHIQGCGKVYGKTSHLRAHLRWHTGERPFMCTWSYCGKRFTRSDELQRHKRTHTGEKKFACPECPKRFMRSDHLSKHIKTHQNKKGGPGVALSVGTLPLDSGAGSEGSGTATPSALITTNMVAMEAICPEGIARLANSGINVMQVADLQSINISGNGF
# Chain of Hepatocyte nuclear factor 6 (Homo sapiens) (Q9UBC0 whole entry, looked up, the tested form may be a part): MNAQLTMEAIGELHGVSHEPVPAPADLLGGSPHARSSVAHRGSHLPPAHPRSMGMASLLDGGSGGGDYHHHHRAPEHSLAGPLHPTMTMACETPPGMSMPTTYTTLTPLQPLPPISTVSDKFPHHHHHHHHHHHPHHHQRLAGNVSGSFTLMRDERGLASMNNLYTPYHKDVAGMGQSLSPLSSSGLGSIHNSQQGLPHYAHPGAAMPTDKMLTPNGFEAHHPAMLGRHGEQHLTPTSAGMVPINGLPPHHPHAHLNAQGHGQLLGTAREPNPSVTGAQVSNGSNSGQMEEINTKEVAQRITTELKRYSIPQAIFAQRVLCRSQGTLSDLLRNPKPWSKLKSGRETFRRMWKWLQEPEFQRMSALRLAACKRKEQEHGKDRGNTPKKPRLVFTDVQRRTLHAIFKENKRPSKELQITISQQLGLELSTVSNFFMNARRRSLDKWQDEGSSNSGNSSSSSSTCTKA
# Chain of Hypoxia-inducible factor 1-alpha (Homo sapiens) (Q16665 whole entry, looked up): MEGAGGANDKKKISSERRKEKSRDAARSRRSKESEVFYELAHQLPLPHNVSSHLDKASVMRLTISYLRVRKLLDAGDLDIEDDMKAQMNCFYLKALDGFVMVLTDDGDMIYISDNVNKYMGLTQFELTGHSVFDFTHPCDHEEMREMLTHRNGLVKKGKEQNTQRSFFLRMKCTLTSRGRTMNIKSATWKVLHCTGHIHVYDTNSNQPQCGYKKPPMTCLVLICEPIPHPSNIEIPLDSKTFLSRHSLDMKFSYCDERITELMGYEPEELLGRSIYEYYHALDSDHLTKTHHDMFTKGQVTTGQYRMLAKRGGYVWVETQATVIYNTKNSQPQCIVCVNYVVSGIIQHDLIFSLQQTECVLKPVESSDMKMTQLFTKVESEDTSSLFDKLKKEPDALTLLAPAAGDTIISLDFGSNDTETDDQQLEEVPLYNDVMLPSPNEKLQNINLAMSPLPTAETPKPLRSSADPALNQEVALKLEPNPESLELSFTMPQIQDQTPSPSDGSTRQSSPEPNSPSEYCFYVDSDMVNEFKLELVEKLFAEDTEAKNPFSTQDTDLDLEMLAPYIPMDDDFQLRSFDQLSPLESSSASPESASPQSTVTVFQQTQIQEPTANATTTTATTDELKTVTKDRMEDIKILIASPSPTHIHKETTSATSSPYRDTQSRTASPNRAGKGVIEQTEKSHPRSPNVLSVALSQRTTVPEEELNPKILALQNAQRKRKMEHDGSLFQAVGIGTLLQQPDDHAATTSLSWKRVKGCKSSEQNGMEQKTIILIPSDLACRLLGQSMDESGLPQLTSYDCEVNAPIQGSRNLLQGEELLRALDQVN
# Chain of Paired box protein Pax-6 (Homo sapiens) (P26367 whole entry, looked up): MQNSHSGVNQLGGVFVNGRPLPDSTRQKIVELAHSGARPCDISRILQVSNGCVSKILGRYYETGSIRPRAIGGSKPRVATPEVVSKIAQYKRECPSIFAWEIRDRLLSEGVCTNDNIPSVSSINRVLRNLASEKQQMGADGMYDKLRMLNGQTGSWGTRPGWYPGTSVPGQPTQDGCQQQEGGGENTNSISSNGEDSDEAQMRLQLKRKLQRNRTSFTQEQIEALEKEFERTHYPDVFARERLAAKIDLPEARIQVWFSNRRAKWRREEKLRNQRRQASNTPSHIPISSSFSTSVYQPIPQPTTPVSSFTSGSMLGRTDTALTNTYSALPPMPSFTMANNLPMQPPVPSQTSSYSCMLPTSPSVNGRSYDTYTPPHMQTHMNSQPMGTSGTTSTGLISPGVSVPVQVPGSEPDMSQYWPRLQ
structure (smiles),measurement,setting,value
c1ccc(C[P+](c2ccccc2)(c2ccccc2)c2ccccc2)cc1,outcome,[1],inactive
same,outcome,[2],inactive
same,outcome,[3],inactive
same,AC50,[4],31.3 µM (active)
same,outcome,[5],inactive
same,outcome,[6],inactive
same,outcome,[7],inactive
same,outcome,[8],inactive
same,AC50,[9],59.4 µM (active)
same,outcome,[10],inactive
same,outcome,[11],inactive
same,outcome,[12],inactive
same,outcome,[13],inactive
same,outcome,[14],inactive
same,outcome,[15],inactive
same,outcome,[16],inactive
same,outcome,[17],inactive
NC(=O)C(F)(F)C(F)(F)C(F)(F)F,outcome,[1],inactive
same,outcome,[2],inactive
same,outcome,[3],inactive
same,outcome,[4],inactive
same,outcome,[5],inactive
same,outcome,[6],inactive
same,outcome,[18],inactive
same,outcome,[7],inactive
same,outcome,[8],inactive
same,outcome,[9],inactive
same,outcome,[10],inactive
same,outcome,[11],inactive
same,outcome,[12],inactive
same,outcome,[13],inactive
same,outcome,[14],inactive
same,outcome,[15],inactive
same,outcome,[16],inactive
same,outcome,[17],inactive
same,outcome,[19],inactive
CC1CCCCC1,outcome,[1],inactive
same,outcome,[2],inactive
same,outcome,[3],inactive
same,outcome,[4],inactive
same,outcome,[5],inactive
same,outcome,[6],inactive
same,outcome,[18],inactive
same,outcome,[7],inactive
same,outcome,[8],inactive
same,outcome,[10],inactive
same,outcome,[20],inactive
same,outcome,[11],inactive
same,outcome,[12],inactive
same,outcome,[13],inactive
same,outcome,[14],inactive
same,outcome,[15],inactive
same,outcome,[16],inactive
same,outcome,[17],inactive
same,outcome,[19],inactive
